# Assay results: the supplement of paper PMC8728848
# The entries come from a sample that favours the strongest signals as a whole.
# Tests used:
# Assay in all cases: glycan array binding signal (z-score within array); higher = stronger binding
# Conditions in all cases: glycan notation: IUPAC condensed, linker removed
# [1] = tested on: Man(a1-3)[Man(a1-6)]Man(b1-4)GlcNAc(b1-4)[Fuc(a1-6)]GlcNAc
# In short: (§1)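 The binding signal is a Z-score computed within each array and averaged over linkers. Arrays of the same protein sequence at different concentrations or buffers were also averaged together. Data originate from 3228 arrays in the Consortium for Functional Glycomics database, kept only where the protein sequence was available.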
# [2] = tested on: Neu5Ac(a2-3)Gal(b1-3)GlcNAc(b1-3)Gal(b1-4)GlcNAc
# In short: as §1
# [3] = tested on: Neu5Ac(a2-3)Gal(b1-3)[Neu5Ac(a2-6)]GalNAc
# In short: as §1
# [4] = tested on: Neu5Ac(a2-3)Gal(b1-3)GalNAc(b1-4)[Neu5Ac(a2-3)]Gal(b1-4)Glc
# In short: as §1
# [5] = tested on: Neu5Ac(a2-3)Gal(b1-3)GalNAc(b1-4)[Neu5Ac(a2-8)Neu5Ac(a2-3)]Gal(b1-4)Glc
# In short: as §1
# [6] = tested on: Neu5Ac(a2-3)Gal(b1-3)GlcNAc(b1-2)Man(a1-3)[GlcNAc(b1-4)][Neu5Ac(a2-3)Gal(b1-3)GlcNAc(b1-2)Man(a1-6)]Man(b1-4)GlcNAc(b1-4)GlcNAc
# In short: as §1
# [7] = tested on: Neu5Ac(a2-3)Gal(b1-3)GlcNAc(b1-4)Gal(b1-4)Glc
# In short: as §1
# [8] = tested on: Neu5Ac(a2-3)Gal(b1-4)GlcNAc(b1-2)Man(a1-3)[GlcNAc(b1-4)][Neu5Ac(a2-3)Gal(b1-4)GlcNAc(b1-2)Man(a1-6)]Man(b1-4)GlcNAc(b1-4)GlcNAc
# In short: as §1
# [9] = tested on: Neu5Ac(a2-3)Gal(b1-4)GlcNAc(b1-2)Man(a1-3)[Neu5Ac(a2-6)Gal(b1-4)GlcNAc(b1-2)Man(a1-6)]Man(b1-4)GlcNAc(b1-4)GlcNAc
# In short: as §1
# [10] = tested on: Man(a1-3)[Man(a1-6)]Man(a1-6)[Man(a1-2)Man(a1-3)]Man(b1-4)GlcNAc(b1-4)GlcNAc
# In short: as §1
# Man(a1-3)[Man(a1-6)]Man = tested on: Man(a1-3)[Man(a1-6)]Man
# In short: as §1
# [11] = tested on: Neu5Ac(a2-3)Gal(b1-3)GalNAc
# In short: as §1
# [12] = tested on: Neu5Ac(a2-3)Gal(b1-3)GlcNAc6S
# In short: as §1
# Man(b1-4)GlcNAc = tested on: Man(b1-4)GlcNAc
# In short: as §1
# MurNAc(b1-4)GlcNAc = tested on: MurNAc(b1-4)GlcNAc
# In short: as §1
# [13] = tested on: Neu5Ac(a2-3)Gal(b1-3)GlcNAc(b1-6)GalNAc
# In short: as §1
# [14] = tested on: Neu5Ac(a2-3)Gal(b1-4)GlcNAc(b1-2)Man
# In short: as §1
# [15] = tested on: Neu5Ac(a2-3)Gal(b1-3)GlcNAc(b1-3)Gal(b1-3)GlcNAc
# In short: as §1
# [16] = tested on: Neu5Ac(a2-3)Gal(b1-4)GlcNAc(b1-2)Man(a1-3)[Neu5Ac(a2-3)Gal(b1-4)GlcNAc(b1-2)Man(a1-6)]Man(b1-4)GlcNAc(b1-4)[Fuc(a1-6)]GlcNAc
# In short: as §1
# [17] = tested on: Neu5Ac(a2-3)Gal(b1-3)[Fuc(a1-4)]GlcNAc
# In short: as §1
substance,measurement,setting,value
Epa22,glycan array binding signal (z-score),[1],-0.324
"BambL (Burhholderia ambifaria), Q0B4G1",glycan array binding signal (z-score),[2],-0.316
"MIC3-MAR1b (Eimeria tenella), B6VCV4",glycan array binding signal (z-score),[3],-0.355
AgI/II Vhelical-GFP (Streptococcus mutans),glycan array binding signal (z-score),[4],0.244
same,glycan array binding signal (z-score),[5],-0.256
same,glycan array binding signal (z-score),[6],1.2
same,glycan array binding signal (z-score),[7],-0.297
same,glycan array binding signal (z-score),[8],0.396
same,glycan array binding signal (z-score),[9],-0.182
"Wza (Escherichia coli), P0A930",glycan array binding signal (z-score),[10],0.776
same,glycan array binding signal (z-score),Man(a1-3)[Man(a1-6)]Man,1.81
"GspB (Streptococcus gordonii), Q939N5",glycan array binding signal (z-score),[11],4.52
same,glycan array binding signal (z-score),[12],-0.2
same,glycan array binding signal (z-score),[3],3.61
LcI (Legionella pneumophila),glycan array binding signal (z-score),Man(b1-4)GlcNAc,0.079
same,glycan array binding signal (z-score),MurNAc(b1-4)GlcNAc,0.332
same,glycan array binding signal (z-score),[6],-0.429
same,glycan array binding signal (z-score),[13],3.77
same,glycan array binding signal (z-score),[14],2.16
AgI/IIC123-GFP (Streptococcus mutans),glycan array binding signal (z-score),[10],-0.159
same,glycan array binding signal (z-score),[6],-0.265
same,glycan array binding signal (z-score),[15],-0.456
same,glycan array binding signal (z-score),[16],-0.442
Actinohivin (Actinomycete K97),glycan array binding signal (z-score),[12],-0.191
same,glycan array binding signal (z-score),[17],-0.196
"SiiE (Salmonella typhimurium), A0A0H3NVH0",glycan array binding signal (z-score),[2],-0.888
